# An excerpt weighted towards active compounds, which were near 1.2% of everything screened.
# CCT modulator: changes cytosolic chaperonin activity | purified chaperonin ATPase assay, HTRF ADP detection, 30 min | activity change, % (concentration not given with the values), hits read low | actives 0.3% (n = 360,000) | AID 651819; in the data active = activity change below about -30%
#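 Nucleotide hydrolysis assay: TRiC at 20–40 nM final (set by batch activity) with 10 uM ATP, 30 min at 37 °C, in presence of 76 uM compound. Detection by competitive ADP HTRF, 30 min ambient.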
# pAkt inh: Akt phosphorylation inhibition; actives 0.32% (n = 360,000); activity change, % for hits at 50 µM; Neuro2A IGF-stimulated pAkt S473 HTRF, 20 min; active compounds read low; in the data active = activity change below about -80%; inconclusive = mostly about -51% to -80%
#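 Neuro2A cells (4,500/well, DMEM with 0.5% FBS) were treated with compound at a single 50 µM final concentration, stimulated with 6 nM IGF for 20 min at 37 °C, and lysed. Phospho-Akt Ser473 was read by HTRF as 665/615 ratio ×10^4.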
# CtBP-E1A blk: blocks the CtBP interaction with E1A. actives 0.49% (n = 340,000). AID 651724. AlphaScreen GST-E1A/His-CtBP binding, 1536-well; active compounds read low. activity change, % (test concentration not listed)
#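 Steps: dispense buffer (Tris pH 8.0, NaCl 300 mM, TCEP 1 mM, BSA, Tween 20); add 5X protein mix (GST-E1A, His-CtBP, 125 nM each); pin 23 nL compound; 2 h at 37 °C, dark; add 5X beads (50 ug/mL); 1 h; read.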
# Six1-Eya2 inh: Six1/Eya2 interaction inhibition; Q15475+O00167; AlphaScreen GST-Six1/His-Eya2 binding, biochemical; active compounds read low; activity change, % (concentration not given with the values); actives 0.56% (n = 360,000); AID 651725
#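 Six1/Eya2 binding was read as AlphaScreen signal after compounds were pinned into GST-Six1 plus His-tagged Eya2 (5X stock 250/500 nM) in pH 8.0 Tris/NaCl/TCEP buffer, beads added, then incubated 1 h, 37 C, dark.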
# A number is an active result; . = inactive; ? = inconclusive; / = not tested or not shown; ! = not confirmed by another sample. Rule as the data show it, unless noted: active = activity change below about -65%; inconclusive = mostly about -30% to -63%; inactive = weaker than that.
SMILES,CCT modulator,pAkt inh,CtBP-E1A blk,Six1-Eya2 inh
COc1cc(/C=N/NC(=O)C2=NNC(=O)C2C)ccc1O (stereo not given),.,.,.,.
CC(=O)NC(c1ccc(Cl)cc1Cl)c1ccc2cccnc2c1O (stereo not given),.,.,-88,-90
CCc1cc(C(=O)OC)c(NC(=O)c2ccoc2C)s1,-44.6,.,.,.
CCOC(=O)c1c(C2COc3ccccc3O2)csc1N (stereo not given),-41,.,.,.
CC(=O)N1CCN(c2c(F)c(F)c(C(F)(F)F)c(F)c2F)CC1,-38.0,.,.,.
CN(C(=O)C1CCN(S(=O)(=O)c2cccs2)CC1)c1ccccc1,.,.,.,.
O=C(Cc1cccs1)N1CCN=C1SCc1cccc(F)c1,.,.,.,.
CC1(C(=O)NS(=O)(=O)c2ccc(Cl)s2)CCN1C(=O)c1ccc(C2CCCCC2)cc1 (stereo not given),.,.,.,.
O=C(CN1C(=O)C2C3C=CC(C3)C2C1=O)NCc1ccccc1 (stereo not given),.,.,.,.
CN(C)C(=O)c1sccc1Oc1ccc(F)cc1[N+](=O)[O-],.,.,.,.
CCCC(=O)NC(c1cccs1)c1cc(Cl)c2cccnc2c1O (stereo not given),.,.,-70.5,?
COc1ccccc1/C=C/C(=O)OCC(=O)NC(=O)NC1CCCC1,.,.,.,.
CN(C)NC(=S)NC1CC2CCC1C2 (stereo not given),.,.,.,.
COc1ccc(-n2cnnc2)cc1,.,-123%,.,.
COc1ccc(C2/C(=C(\O)c3cc(C)ccc3C)C(=O)C(=O)N2CCN(C)C)cc1OC (stereo not given),-80,.,.,.
O=C(O)CCN1C(=O)/C(=C/c2ccc(-c3nc4ccccc4s3)o2)SC1=S,.,.,.,?
Cc1ccccc1Nc1c(-c2ccccn2)nc2ccccn12,.,.,/,-91
COc1ccc(OC)cc1,.,.,.,.
O=C(O)CC(C(=O)O)N1C(=O)/C(=C/c2ccc(-c3nc4ccccc4s3)o2)SC1=S (stereo not given),.,.,?,-77
Clc1ccccc1N=Nc1ccccn1,.,.,.,?
Cc1oc(S(=O)(=O)N2CCCCC2)cc1NC(=O)Nc1ccc(Cl)cc1,.,.,/,.
O=C(CSc1ccc(-c2ccccn2)nn1)NCc1ccc(Cl)cc1,.,.,-70,?
O=C(NC(=S)NNC(=O)c1ccccc1O)c1ccco1,.,.,.,-90.6
Cc1c(NC(=O)c2cc(-n3cnnc3)ccc2Cl)cccc1-c1nc2ccccc2s1,.,-87.9%,.,.
CCCCC(=O)NC(c1ccc(N(CC)CC)cc1)c1ccc2cccnc2c1O (stereo not given),.,.,-78,?
SMILES,CCT modulator,pAkt inh,CtBP-E1A blk,Six1-Eya2 inh
COc1ccc(/C=N/NC(=O)c2[nH]c3ccc(Cl)cc3c2-c2ccccc2)c(C(=O)O)c1OC,.,.,?,-72
Cc1ccc(CSc2nc3c(cc2C#N)CCC3)cc1,.,-84.7%,.,.
O=C(O)C1CCC(NSc2ccccc2[N+](=O)[O-])CC1 (stereo not given),.,.,.,.
Cc1ccc(C(=O)Oc2ccc([N+](=O)[O-])cc2)cc1S(=O)(=O)N1CCCCCC1,.,.,.,-84.7
O=C(c1ccccc1Oc1ccc([N+](=O)[O-])cc1)N1CCOCC1,.,.,.,.
O=C(c1ccco1)N1CCN(c2nc3ccccc3n3nnnc23)CC1,.,.,.,.
CC(C)Cc1[nH]c(=O)c(C#N)c2c1CCCC2,.,.,.,.
O=S(=O)(c1ccc(Cl)cc1)N1CCC(N2CCCCCC2)CC1,.,-118.6%,.,.
O=C(O)c1cncc(C#CCC2CCCCC2)c1,.,.,.,.
CCCCNC(=O)c1nc(C2CCNCC2)oc1-c1ccccc1,/,.,.,.
Cc1cccc(NC(=O)C(=O)NCC2CCCN2S(=O)(=O)c2ccccc2)c1 (stereo not given),.,.,.,.
CCCC(=O)NC(c1ccco1)c1cc(Cl)c2cccnc2c1O (stereo not given),.,.,-90.0,-83.2
COc1ccc(C2C(C(=O)c3ccco3)=C(O)C(=O)N2CCOCCO)cc1OC (stereo not given),.,-85.2%,.,.
Cc1n[nH]c(=S)n1-c1cccc(Cl)c1,-55.0,.,.,.
CC(C)n1c(CNC(=O)c2ccccc2F)nnc1SCC(=O)c1ccc(F)cc1,.,.,.,.
O=C(CN1CC(=O)Oc2ccccc21)NCc1ccco1,.,.,?,-72
COn1cnnc1-c1ccccc1,.,.,.,.
COc1ccc(NC(=O)CCCCCN2C(=O)c3cccc([N+](=O)[O-])c3C2=O)c(OC)c1,-38.6,.,/,.
Cc1ccccc1NC(=O)C(C)n1c2ccccc2c2nc(=O)cc(C)n21 (stereo not given),.,.,/,.
COc1ccc(C(=O)NC(=S)NNC(=O)c2ccco2)cc1,.,.,.,.
COc1ccc(/C(O)=C2\C(=O)C(=O)N(CCN(C)C)C2c2cc(OC)c(OC)c(OC)c2)c(C)c1 (stereo not given),.,.,.,.
CCCCCCCCN1C(=O)[C@H](CC(=O)NCCCN2CCCC2=O)C[C@@]2(C(=O)OC)CC(C)(C)CC=C12,/,.,.,.
NC(CO)c1csc(Nc2ccc(C(F)(F)F)cn2)n1 (stereo not given),.,.,-74,?
CC1=CC(C)(C(Cl)(Cl)Cl)C(C)=CC1=NO (stereo not given),.,.,.,.
Cc1ccc(C(=O)c2sc3nc4c(cc3c2N)CCC4)cc1,.,.,.,.
SMILES,CCT modulator,pAkt inh,CtBP-E1A blk,Six1-Eya2 inh
Cc1c(CN(C)C)c2c(n1Cc1ccccc1)C(=O)c1ccc(Br)cc1-2,.,.,?,-65
N#CCc1nc(-c2cc3ccccc3oc2=O)cs1,-32,.,.,.
Cc1ccc(C(=O)Nc2ccc3c(c2)C(=O)N(C)C3=O)c(C)c1,.,.,.,.
CCCC(=O)NC(c1ccc(Cl)cc1Cl)c1ccc2cccnc2c1O (stereo not given),.,.,-73,?
NC(=S)N/N=C/c1ncc(C(F)(F)F)cc1Cl,.,.,-85,-85
CC(=O)Nc1ccc(S(=O)(=O)Oc2cccc(/C=N/N=C3/NC(=O)C(CC(=O)O)S3)c2)cc1 (stereo not given),.,.,.,.
O/N=C(\c1ccccc1)c1nccc2ccccc12,.,.,/,.
CCCC(=O)NC(c1ccccc1Cl)c1c(O)ccc2ccccc12 (stereo not given),.,.,.,.
O=C(CCS(=O)(=O)c1ccc(Br)cc1)N1CCCCCC1,-73.6,/,/,?
O=C(CN1C(=O)C2C3C=CC(C3)C2C1=O)NCCc1ccccc1 (stereo not given),-51.0,.,.,.
O=C(NCCN1CCOCC1)c1c(O)nc2ccccn2c1=O,-72,/,/,.
CC(C)CC(N)c1csc(Nc2cnccn2)n1 (stereo not given),.,/,-75,?
Cc1ccc2nc(-c3ccccn3)c(Nc3ccccc3C)n2c1,.,.,-91,?
Cn1c(CN2CCCC2)nc2cc(NC(=O)COc3ccccc3)ccc21,.,-105.9%,.,.
Cc1ccc(Sc2c([N+](=O)[O-])ncn2C)cc1,.,-109.6%,.,.
